According to PubChem BioAssay (Tox21):
Where “and” joins values, the source holds several entries; their conditions need not be identical. Equal entries are not always repeated. Records with an inconclusive call do not appear. Where a call stands in place of a potency, no number is given. Where a structure was tested more than once in an assay, its records may differ in their call. Calls of active or inactive are those of the source. Calls follow the shape of the dose curve; as a rule, active = well fitted activation curve with a large enough effect in the repeat runs; inconclusive = weak or mixed curves; inactive = flat fitted curve, though single readings scatter.

assay: A CellTox Green Cytotoxicity Assay to monitor cytotoxicity in HepG2 cells - 32 hour (AID 1224883); settings: CellTox Green fluorescence; series mostly up to 76.8 µM; also: nearly all actives have a fitted effect of over 50% in size
Text: National Center for Advancing Translational Sciences [NCATS]
NIH Chemical Genomics Center [NCGC]
U.S. Environmental Protection Agency [EPA]
National Institutes of Environmental Health Sciences [NIEHS]
National Toxicology Program [NTP]
Cell-based models are critical for drug discovery. Determining the natural cytotoxic effects resulting from test compounds is an essential research activity. A CellTox Green Cytotoxicity Assay to monitor cytotoxicity in real time of continues cell culture during 40 hours of the compound treatment was used to screen Tox21 10K library compounds in HepG2 cells. CellTox Green Cytotoxicity Assay is a nonlytic, homogeneous, biofluorescent method to measure cytotoxicity in cell culture after experimental manipulation. The assay system uses a proprietary asymmetric cyanine dye that is excluded from viable cells but preferentially stains the dead cell's DNA. […] Viable cells produce no appreciable increases in fluorescence. Therefore, the fluorescence signal produced by the binding interaction with dead cell DNA is proportional to cytotoxicity.
The mixture of HepG2 cell suspension and reagents were dispensed at 600cells/6 ul/well in 1536-well tissue culture treated black solid bottom plates using a Multidrop dispenser. After the assay plates were incubated at a 37 C/5% CO2 incubator for 5 hours, 23 nL of compounds dissolved in DMSO, positive and negative controls was transferred to the assay plate by a pintool work station. The plates were incubated at 37 C for 40 hours. The fluorescence intensity were measured at 0h, 8h, 16h, 24h, 32h and 40h time points using ViewLux plate reader during compound treatment.
Potency is read from the fitted curve at half-maximal effect.

Compound	Potency
C=CCc1ccc(OC)c(OC)c1	inactive
COC(=O)c1cccnc1	inactive
C=C(C)C(=O)OCC(C)C	inactive
CC(C)(Oc1ccc(CCNC(=O)c2ccc(Cl)cc2)cc1)C(=O)O	inactive
CN/C(=C\[N+](=O)[O-])NCCSCc1csc(CN(C)C)n1	inactive
CC(C)CC(C)O (stereo not given)	inactive
O=C(O)/C=C/C(=O)O	inactive
CCCCCCCCCCN	inactive
CCCCCCCO	inactive
O=C1C(c2[nH]c3ccccc3c2O)=Nc2ccccc21	inactive
COc1cc(OC)c(C(=O)CCCN2CCCC2)c(OC)c1	inactive
OC1C(O)C(O)C(O)C(O)C1O (stereo not given)	inactive
O=[N+]([O-])c1ccc2nc[nH]c2c1	inactive
COCCCN	inactive
N[C@H](Cc1c[nH]c2ccccc12)C(=O)O	inactive
O=C(O)c1cc2ccccc2cc1O	inactive
O=C(OCC1CCC2OC2C1)C1CCC2OC2C1 (stereo not given)	inactive
CC(C)c1cccc(C(C)C)c1	inactive
OCc1ccccc1	inactive
CNC(=S)N(C)C	inactive

Compound	Potency
CN(C)CCOC(=O)COc1ccc(Cl)cc1	inactive
CCCOC(=O)c1ccccc1	inactive
CC(=O)CCC=C(C)C	inactive
CC(C)(C)c1cc(Cc2cc(C(C)(C)C)c(O)c(C(C)(C)C)c2)cc(C(C)(C)C)c1O	inactive
C[C@]12CC[C@@H]3c4ccc(O)cc4CC[C@H]3[C@@H]1C[C@@H](O)[C@@H]2O	inactive
CCCCCCCCCCCCCCCC(=O)OC(C)C	inactive
CN(C)c1ccc(O)c2c1C[C@H]1C[C@H]3[C@H](N(C)C)C(=O)C(C(N)=O)=C(O)[C@@]3(O)C(=O)C1=C2O	inactive
C=CC(=O)OCCC(=O)O	inactive
CC(O)CC(C)(C)O (stereo not given)	inactive
CCCCCCCCCCO	inactive
CC(C)OP(=O)(CP(=O)(OC(C)C)OC(C)C)OC(C)C	inactive
CC(=O)Oc1ccc(C)cc1	inactive
CCCCCC(=O)O	inactive
CCOC(=O)n1ccn(C)c1=S	inactive
CC(CCO)CC(C)(C)C (stereo not given)	inactive
CCCCCCC=O	inactive
O=C1CCCC1	inactive
CCCCC(C=O)CC (stereo not given)	inactive and 14.6 µM (active)
CC(=O)OC1CC(C)OC(C)O1 (stereo not given)	inactive
O=C(O)c1ccc(S(=O)(=O)N(Cl)Cl)cc1	inactive
